Measurements from PubChem BioAssay AID624351 (Southern Research Specialized Biocontainment Screening …, 2012).
The whole screen tested about 2,400 compounds, of which about 1,400 (58%) were called active. So high a share suggests a set chosen from earlier hits. The list shows a part of the results. Unmarked numbers belong to inactive results.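 Rule for the calls: active = inhibition of 30% or more at any tested dose; inconclusive = primary hits over the limit that were never retested; inactive = the rest.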

assay: coupled detection enzyme interference, dose response, artefact control for MgcRacGAP inhibitor project, biochemical, coupled enzyme counter-screen (AID 624351); conditions: ADP Hunter coupled enzyme counter-screen, fluorescence, no MgcRacGAP; series mostly up to 80 µM;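 note: signal is the ADP detection kit reading of free GDP without any GAP enzyme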;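 for inhibition: 0% = median positive control wells and 100% = median negative control wells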

SMILES | IC50 | inhibition
O=c1c2c(nc3cc(-c4ccccc4)[nH]n13)CCS2 | inactive | –
CC(C(=O)N1CCCc2ccccc21)N1CCN(c2ccccn2)CC1 (stereo not given) | inactive | –
Cc1ccc(C)c(-n2sc3ccc(F)cc3c2=O)c1 | inactive | –
CC(=O)Nc1ccc(Oc2nc(-c3ccccn3)nc3ccccc23)cc1 | 26.7 µM (active) | –
CCN(CC)c1ccc(NC(=O)Nc2ccccc2)cc1 | 53.3 µM (active) | –
CSc1sccc1/C=C(/C#N)C(=O)c1ccco1 | inactive | –
CCCC1=NN2C(=N)/C(=C\c3ccc(SCc4ccco4)o3)C(=O)N=C2S1 | inactive | –
Nc1ccc(N2CCN(C(=O)c3cccs3)CC2)cc1 | 22.1 µM (active) | –
O=C(COC(=O)COc1ccc(Nc2ccccc2)cc1)NCc1ccco1 | 79.9 µM (active) | –
Cc1ccc(C)n1/N=C1/NC(=O)CS1 | – | -5.01% [at 10 µM]
Cc1cc(C)c(OCC(O)CN2CCN(C(=O)c3ccccc3)CC2)c(C)c1 (stereo not given) | inactive | –
Nc1ccc(Nc2nc(-c3cc4ccccc4oc3=O)cs2)cc1 | inactive | –
COc1cc(NC(C)CCCNC(C)C)c2ncccc2c1OC (stereo not given) | inactive | –
Cc1ccc(CCC(=O)Nc2ccc(N(C)C)cc2)o1 | 57.5 µM (active) | –
C=CCc1cc(OC)ccc1OCCN1CC(C)OC(C)C1 (stereo not given) | inactive | –
CN(C)c1ccc(O)c2c1CC1CC3[C@@H](N(C)C)C(=O)C(C(N)=O)=C(O)[C@]3(O)C(=O)C1=C2O (stereo not given in full) | inactive | –
C/C(=N\NC(=O)CSCc1ccccc1Cl)c1cc(O)ccc1O | 25.6 µM (active) | –
COc1c(-c2ccc(O)c(O)c2)oc2cc(O)cc(O)c2c1=O | 34 µM (active) | –
Cc1nc(S/C(=C\c2ccc(-c3ccc(C(=O)O)c(Cl)c3)o2)C(=O)O)n[nH]1 | inactive | –
CCC1(c2ccccc2)NC(=O)N(CC(=O)Nc2ccc(N3CCCC3)cc2C)C1=O (stereo not given) | inactive | –
COc1cc(/C=C/c2sc3ccccc3[n+]2CCCS(=O)(=O)[O-])ccc1O | 22.2 µM (active) | –
N=C1/C(=C\c2ccc(Br)o2)C(=O)N=C2SC(CC(=O)N3CCOCC3)=NN12 | inactive | –
CCOc1cc(/C=C2\SC(N)=NC2=O)ccc1O | 55.5 µM (active) | –
CCOC(=O)c1sc(/N=C/c2c(O)ccc3ccccc23)cc1C | 36 µM (active) | –
COc1cc(/C=N/NC(=O)c2ccccc2NS(=O)(=O)c2cccs2)ccc1O | 79 µM (active) | –
COc1ccc2c(c1)Sc1ccccc1N2 | 34.1 µM (active) | –
O=C(COc1ccc(Nc2ccccc2)cc1)OCC(=O)N1CCCCC1 | 75.6 µM (active) | –

SMILES | IC50 | inhibition
Cc1ccc(NC(=O)CCNCc2ccco2)cc1S(=O)(=O)N(C)C | inactive | –
COc1cc(/C=N/NC(=O)CCc2n[nH]c(=O)[nH]c2=O)ccc1O | 35.4 µM (active) | –
O=C(c1ccccc1F)N1CCN(Cc2ccc3c(c2)OCO3)CC1 | inactive | –
Oc1ccc(/C=N/Nc2ncc(Cl)cc2Cl)cc1 | 21.5 µM (active) | –
COc1ccc(S(=O)(=O)/N=C2\C=C(Nc3ccc(O)cc3)C(=O)c3ccccc32)cc1 | 52 µM (active) | –
COc1cc(CNc2ccc(N3CCN(C(C)=O)CC3)cc2)ccc1OCc1ccccc1 | 13.4 µM (active) | –
CN(C)c1ccc2cc(S(=O)(=O)O)cc(O)c2c1 | 75 µM (active) | –
CS(=O)(=O)c1ccc2c(c1)sc1nc(=O)c(/C=C3/C=CC(=O)C(O)=C3)c(N)n12 | 60.1 µM (active) | –
CN(C)C(=S)N=c1ssc(=S)n1Cc1ccccc1 | inactive | –
COc1ccccc1/C=C1/C(=O)N(c2ccccc2)N=C1C | inactive | –
COc1ccc(CN2CCN(c3ccccn3)CC2)c(OC)c1C | inactive | –
O=C(CN1CCN(c2ccc(O)cc2)CC1)NCC(=O)Nc1ccc(F)c(F)c1F | 61.8 µM (active) | –
COc1cccc(CNc2ccc3[nH]c(=O)[nH]c3c2)c1OCc1ccccc1Cl | 83.9 µM (active) | –
Cc1ccc(S(=O)(=O)/N=S(/c2ccccc2)C(C)C)cc1 (stereo not given) | inactive | –
COc1cc(/C=N/NC2=NCCCCC2)ccc1O | 27.6 µM (active) | –
O=C(N/N=C/c1ccc(O)cc1)c1csc2c1CCCC2 | 40.6 µM (active) | –
O=C(/C=C/c1ccco1)NC(=S)Nc1ccc(C(=O)O)cc1 | inactive | –
CCOC(=O)/C(C#N)=C\c1ccc(O)c(OC)c1 | 52.1 µM (active) | –
CCc1nnc(NC(=O)CSCc2cc(=O)n3ccsc3n2)s1 | inactive | –
Cc1cc(-c2n[nH]c(=S)n2/N=C/c2ccccc2[N+](=O)[O-])n[nH]1 | 83.5 µM (active) | –
CCOc1cc(/C=C2\CN(CC)C/C(=C\c3ccc(O)c(OCC)c3)C2=O)ccc1O | 61.9 µM (active) | –
COc1cccc(OC)c1NC(=O)CN1CCN(C)CC1 | inactive | –
Oc1ccccc1/C=N/n1c(-c2ccccc2)n[nH]c1=S | 71.4 µM (active) | –
Nc1ccc2nc(CCCCc3nc4ccccc4[nH]3)[nH]c2c1 | 59.4 µM (active) | –
O=C(Nc1ccc(O)cc1)c1ccc2c(c1)C(=O)N(Cc1ccccc1)C2=O | inactive | –
COc1cc(/C=N/NC(=O)C2CCN(CC(O)COCc3ccccc3)CC2)ccc1O (stereo not given) | 34.1 µM (active) | –
CCOC(=O)c1c(N)sc2c1CCS(=O)(=O)C2 | inactive | –

SMILES | IC50 | inhibition
COc1ccc(NC(=O)/C(Cl)=C(/Cl)S(=O)Cc2ccc(Cl)cc2)cn1 (stereo not given) | inactive | –
O=C(Nc1ccccc1Cl)Oc1ccc(-c2ccccc2)cc1 | 14.1 µM (active) | –
COc1ccc(Cn2nnnc2C(c2cccnc2)N2CCN(c3ccc(O)cc3)CC2)cc1 (stereo not given) | 50.3 µM (active) | –
CCOc1cc(/C=N/NC(=O)CCCC(=O)NC2CCCCC2)ccc1O | 62.2 µM (active) | –
COc1cc(/C=N/Nc2ccc(C(F)(F)F)cn2)ccc1O | 52.5 µM (active) | –
CN(C)C=Nc1ccc2nc3c(cc2c1)[nH]c1ccccc13 | inactive | –
O=C(O)c1ccc(N/N=C/c2c[nH]c3ccccc23)cc1 | 47.5 µM (active) | –
CCOc1cc(/C=C(\C#N)C(=O)NCc2cccnc2)ccc1O | 45.3 µM (active) | –
CCN1CCN(CC(=O)Nc2ccc(C)c(Br)c2)CC1 | inactive | –
Cc1sc2ncnc(N(C)CCc3ccccn3)c2c1C | inactive | –
Cc1ccc(Cl)c(OCCCN(C)Cc2ccccc2)c1 | inactive | –
Cc1nc(/N=C(\N)NC(=O)N2c3ccccc3Sc3ccccc32)nc2ccccc12 | inactive | –
Cc1nc(Cl)cc(N/N=C/c2ccc(O)cc2O)n1 | 17.3 µM (active) | –
COc1ccccc1CNCC(=O)Nc1ccccc1-n1cccc1 | inactive | –
Cc1cc(OCc2nc3ccccc3s2)ccc1N | 63.7 µM (active) | –
COc1cc2c(cc1NC(=O)C(Cl)Cl)-c1ccc(NC(=O)C(Cl)Cl)cc1C2 | 71.4 µM (active) | –
Cc1ccc2nc(N(CCCN(C)C)C(=O)c3ccc4ncsc4c3)sc2c1 | inactive | –
COc1cc2nc(N3CCNCC3)nc(N)c2cc1OC | inactive | –
Cc1cc(=O)oc2c(O)c(O)ccc12 | 28.8 µM (active) | –
Cc1ccc(N2C(N)=C(C#N)C3(C(=O)N(C)c4ccccc43)C3=C2CC(C)(C)CC3=O)cc1Cl (stereo not given) | inactive | –
COc1cc(/C=N/n2c(C)nc3ccccc3c2=O)ccc1O | 43.1 µM (active) | –
COc1cc(/C=N/NC(=O)CCN2CCCCC2)ccc1O | 34.3 µM (active) | –
COc1cc(/C=N/Nc2ccccn2)cc(OC)c1O | 28.6 µM (active) | –
COc1ccc(NC2CCCN(C(=O)c3ccc(C)c(N4CCNC4=O)c3)C2)cc1 (stereo not given) | inactive | –
O=[N+]([O-])c1ccc(Oc2cccc3cccnc23)c([N+](=O)[O-])c1 | inactive | –
CCN(Cc1ccccc1)C1CCN(Cc2ccc(SC)cc2)CC1 | inactive | –
N#Cc1c(Nc2ccccc2)s[nH]c1=O | inactive | –

SMILES | IC50 | inhibition
CCOc1ccccc1/C=c1\sc2ncnn2c1=O | inactive | –
COc1ccc(/C=N\NC(=O)c2ccc(=O)[nH]n2)cc1O | 26 µM (active) | –
COc1cc2c(cc1OC)C(/C=C/c1ccco1)=NCC2 | inactive | –
CC(C(=O)Nc1ccc2c(c1)OCO2)N1CCN(C)CC1 (stereo not given) | inactive | –
Oc1cc(Br)ccc1C=Nc1ccc(N2CCCCC2)cc1 | 4.33 µM (active) | –
CCOc1cc(/C=C/c2cccc[n+]2C)ccc1O | 27.2 µM (active) | –
COc1cc(-c2nc3ccccc3s2)ccc1O | 18.2 µM (active) | –
Cn1c(=O)[nH]c(=O)c2c1[nH]c(=S)n2Cc1ccc(Cl)cc1 | 22.2 µM (active) | –
O=C1/C(=C\c2ccc(O)cc2)SC(=S)N1/N=C/c1ccc(O)cc1 | 72.7 µM (active) | –
Oc1ccc(/C=N/Nc2ncnc3c2ncn3Cc2ccccc2)cc1O | 40.7 µM (active) | –
COc1ccc(-c2cn[nH]c2-c2ccc(O)cc2O)cc1 | 47.9 µM (active) | –
OCCN1CCN(CC(O)COC(c2ccc(F)cc2)c2ccc(F)cc2)CC1 (stereo not given) | inactive | –
CC1CN(CCCCOc2ccc(Cl)c3ccccc23)CC(C)O1 (stereo not given) | inactive | –
COc1cccc(-c2ncc3ccccn23)c1 | inactive | –
COc1ccccc1NS(=O)(=O)c1ccc(C)c(C(=O)N2CCN(c3ccc(O)cc3)CC2)c1 | 23.6 µM (active) | –
COc1cc(/C=N/NC(=O)c2cccc([N+](=O)[O-])c2)ccc1O | 35.9 µM (active) | –
O=C(N/N=C/c1ccc(O)cc1)c1csc2ccccc12 | 43.1 µM (active) | –
CCOc1cc(/C=N/NC(=O)C2CCCC2)ccc1O | 51.3 µM (active) | –
Cc1ccc2c(c1)C(C)CC(C)(C)N2C(=O)CN1CCN(C)CC1 (stereo not given) | inactive | –
Oc1ccc(Cl)cc1N=Cc1sc2ccccc2c1Cl | 21.4 µM (active) | –
Cc1nc2ccc(C(=O)Nc3ccc(N(C)C)cc3)cc2s1 | 58.9 µM (active) | –
O=C(C1CCN(Cc2cc(Cl)ccc2O)CC1)N1CCN(Cc2ccccc2)CC1 | inactive | –
CCN1/C(=C\c2ccc3ccccc3[n+]2CC)Sc2cc(C)ccc21 | inactive | –
O=[N+]([O-])c1ccc(Sc2cccc3cccnc23)c([N+](=O)[O-])c1 | inactive | –
